Laboratory results reported in ChEMBL document CHEMBL3988442, “University of Dundee, Small-Polar-MMV Screening Library” (2021).
For some assays here: Results with a measured potency or affinity are listed apart.

What was measured:
Parameters in all cases: scale not given: direction of the effect not stated beside the values
[1] = target: Protein translocase subunit SecA (Escherichia coli (strain K12)) (UniProt P10408); experiment: Assay to Identify E. coli SecA ATPase Inhibitors; format: functional; conditions: 30 µM
Sequence of Protein translocase subunit SecA (Escherichia coli (strain K12)) (P10408 whole entry): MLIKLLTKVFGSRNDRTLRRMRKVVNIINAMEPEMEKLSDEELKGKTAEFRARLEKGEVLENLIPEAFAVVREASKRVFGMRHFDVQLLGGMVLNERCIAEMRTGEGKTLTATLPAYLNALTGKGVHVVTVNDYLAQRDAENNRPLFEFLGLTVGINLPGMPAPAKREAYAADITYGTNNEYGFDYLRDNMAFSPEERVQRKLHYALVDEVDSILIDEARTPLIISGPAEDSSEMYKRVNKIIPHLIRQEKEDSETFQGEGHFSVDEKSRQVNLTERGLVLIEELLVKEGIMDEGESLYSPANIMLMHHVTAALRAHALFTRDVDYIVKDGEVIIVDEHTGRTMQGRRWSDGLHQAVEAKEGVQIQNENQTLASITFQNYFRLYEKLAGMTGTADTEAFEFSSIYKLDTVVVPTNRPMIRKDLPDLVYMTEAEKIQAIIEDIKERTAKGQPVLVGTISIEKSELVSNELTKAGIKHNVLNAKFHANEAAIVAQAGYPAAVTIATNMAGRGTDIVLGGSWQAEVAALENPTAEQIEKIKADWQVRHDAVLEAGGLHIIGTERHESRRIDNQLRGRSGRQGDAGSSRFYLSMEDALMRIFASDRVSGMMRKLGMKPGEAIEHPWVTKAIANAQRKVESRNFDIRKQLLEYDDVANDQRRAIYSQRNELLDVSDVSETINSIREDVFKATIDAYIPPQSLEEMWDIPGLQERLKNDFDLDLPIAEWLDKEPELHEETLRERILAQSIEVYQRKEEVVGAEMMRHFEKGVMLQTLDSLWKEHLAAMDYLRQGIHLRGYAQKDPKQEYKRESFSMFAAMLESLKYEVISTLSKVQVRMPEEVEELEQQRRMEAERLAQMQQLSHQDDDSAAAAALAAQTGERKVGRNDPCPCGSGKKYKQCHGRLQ

[2] = target: T1, Ubiquitin-activating enzyme e1, putative (Leishmania donovani (strain BPK282A1)) (UniProt E9BSI1); experiment: Leishmania donovani Ubiquitin Activating Enzyme (LdE1); format: functional; conditions: 30 µM
T1 sequence (whole entry): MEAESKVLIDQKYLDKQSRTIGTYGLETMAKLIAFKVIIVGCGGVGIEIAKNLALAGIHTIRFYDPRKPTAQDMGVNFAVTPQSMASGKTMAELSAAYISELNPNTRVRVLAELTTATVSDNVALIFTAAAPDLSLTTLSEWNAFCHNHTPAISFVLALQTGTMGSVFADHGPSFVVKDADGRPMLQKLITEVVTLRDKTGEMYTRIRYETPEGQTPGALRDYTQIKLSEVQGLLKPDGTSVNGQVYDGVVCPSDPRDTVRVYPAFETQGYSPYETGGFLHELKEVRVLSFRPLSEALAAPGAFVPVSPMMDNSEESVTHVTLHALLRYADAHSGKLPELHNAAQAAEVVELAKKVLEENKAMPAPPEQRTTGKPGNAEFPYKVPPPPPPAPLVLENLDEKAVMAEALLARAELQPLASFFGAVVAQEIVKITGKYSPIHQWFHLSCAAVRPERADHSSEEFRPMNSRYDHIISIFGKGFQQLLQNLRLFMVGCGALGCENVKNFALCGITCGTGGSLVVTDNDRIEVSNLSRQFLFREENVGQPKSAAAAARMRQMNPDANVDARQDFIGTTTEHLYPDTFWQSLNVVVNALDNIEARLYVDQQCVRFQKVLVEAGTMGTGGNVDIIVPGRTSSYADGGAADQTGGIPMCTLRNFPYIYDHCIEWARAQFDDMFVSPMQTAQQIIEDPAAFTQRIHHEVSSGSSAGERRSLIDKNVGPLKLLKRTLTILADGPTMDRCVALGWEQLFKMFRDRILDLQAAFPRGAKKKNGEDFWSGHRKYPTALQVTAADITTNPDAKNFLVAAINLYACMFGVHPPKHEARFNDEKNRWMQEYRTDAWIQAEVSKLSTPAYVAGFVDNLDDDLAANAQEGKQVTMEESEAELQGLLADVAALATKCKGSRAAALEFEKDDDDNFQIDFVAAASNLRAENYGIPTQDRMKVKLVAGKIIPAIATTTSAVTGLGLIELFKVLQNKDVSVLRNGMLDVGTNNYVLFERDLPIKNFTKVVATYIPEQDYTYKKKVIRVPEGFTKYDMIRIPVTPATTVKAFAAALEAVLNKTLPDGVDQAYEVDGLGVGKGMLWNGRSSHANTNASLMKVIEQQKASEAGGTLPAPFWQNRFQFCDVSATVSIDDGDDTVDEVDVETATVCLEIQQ

[3] = target: AMP-activated protein kinase, AMPK (Homo sapiens) (UniProt P54646+O43741+P54619+Q9UGJ0+Q9Y478+Q13131+Q9UGI9); experiment: AMP-dependent Kinase enzyme assay. An in vitro enzyme assay that detects ADP turnover that is directly proportional to AMPK activity. This uses naive AMPK that is activated during the assay with MK-8722; format: functional; conditions: 30 µM
[4] = target: Sialic acid-binding Ig-like lectin 9 (Homo sapiens) (UniProt Q9Y336); experiment: Hs-Siglec9 ALPHAscreen SOP 20170721; conditions: 10 µM
Sequence of Sialic acid-binding Ig-like lectin 9 (Homo sapiens) (Q9Y336 whole entry): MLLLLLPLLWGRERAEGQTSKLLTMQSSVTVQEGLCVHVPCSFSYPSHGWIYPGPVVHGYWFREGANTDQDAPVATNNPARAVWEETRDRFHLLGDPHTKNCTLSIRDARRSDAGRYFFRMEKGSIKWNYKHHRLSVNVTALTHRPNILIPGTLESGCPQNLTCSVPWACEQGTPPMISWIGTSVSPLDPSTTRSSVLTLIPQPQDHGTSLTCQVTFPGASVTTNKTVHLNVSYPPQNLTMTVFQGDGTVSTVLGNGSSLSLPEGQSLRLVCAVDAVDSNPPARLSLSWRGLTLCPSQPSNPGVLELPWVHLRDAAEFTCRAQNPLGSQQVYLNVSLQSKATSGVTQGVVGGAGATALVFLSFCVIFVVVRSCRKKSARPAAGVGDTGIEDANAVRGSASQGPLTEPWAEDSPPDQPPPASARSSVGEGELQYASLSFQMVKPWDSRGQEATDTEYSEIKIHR

Trypanosoma cruzi = experiment: Trypanosoma cruzi phosphomannomutase and mannose-1-phosphate guanylyltransferase assay; format: functional; conditions: 10 µM
[5] = target: T2, Arginase-2, mitochondrial (Homo sapiens) (UniProt P78540); experiment: in vitro enzyme assay to detect the production of urea directly proportional to the activity of Arginase II; format: functional; conditions: 33.3 µM; note: in the data most compounds retested in dose-response had high values
T2 sequence (whole entry): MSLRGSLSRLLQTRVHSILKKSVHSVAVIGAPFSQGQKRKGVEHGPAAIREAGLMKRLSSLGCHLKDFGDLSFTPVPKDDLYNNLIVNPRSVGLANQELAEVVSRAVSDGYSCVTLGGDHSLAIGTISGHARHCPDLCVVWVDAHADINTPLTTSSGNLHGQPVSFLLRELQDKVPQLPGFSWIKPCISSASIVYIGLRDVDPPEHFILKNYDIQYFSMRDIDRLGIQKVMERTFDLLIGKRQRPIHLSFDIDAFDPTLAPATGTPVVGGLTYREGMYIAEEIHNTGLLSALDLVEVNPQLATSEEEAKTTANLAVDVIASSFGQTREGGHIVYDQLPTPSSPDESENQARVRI

[6] = target: T3, Proteasome subunit beta (Trypanosoma cruzi) (UniProt O96673); experiment: Trypanosoma cruzi proteasome chymotrypsin-like activity (TcProtChymo) assay.; note: in the data most compounds retested in dose-response had high values; format: functional; conditions: 9.37 µM
T3 sequence (whole entry): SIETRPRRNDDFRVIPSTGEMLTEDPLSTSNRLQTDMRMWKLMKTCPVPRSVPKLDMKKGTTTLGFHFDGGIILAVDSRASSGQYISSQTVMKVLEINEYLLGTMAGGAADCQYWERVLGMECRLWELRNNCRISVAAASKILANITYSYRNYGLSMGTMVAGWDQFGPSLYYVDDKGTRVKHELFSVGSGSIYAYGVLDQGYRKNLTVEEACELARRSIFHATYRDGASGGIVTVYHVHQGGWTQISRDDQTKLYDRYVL

Homo sapiens = species on record: Homo sapiens; experiment: To identify inhibition of the IFN signalling (Jak-Stat) pathway via expression of an eGFP reporter gene under the control of an IFN-stimulated response element (ISRE) containing MxA promoter.; format: functional; conditions: 30 µM
[7] = target: T4, Tyrosyl-tRNA synthetase, putative (Trypanosoma cruzi (strain CL Brener)) (UniProt Q4DSP6); experiment: Trypanosoma cruzi tyrosyl tRNA synthetase (TcYRS) _High Tyrosine SOP; format: functional; conditions: 30 µM; note: in the data most compounds retested in dose-response had high values
T4 sequence (whole entry): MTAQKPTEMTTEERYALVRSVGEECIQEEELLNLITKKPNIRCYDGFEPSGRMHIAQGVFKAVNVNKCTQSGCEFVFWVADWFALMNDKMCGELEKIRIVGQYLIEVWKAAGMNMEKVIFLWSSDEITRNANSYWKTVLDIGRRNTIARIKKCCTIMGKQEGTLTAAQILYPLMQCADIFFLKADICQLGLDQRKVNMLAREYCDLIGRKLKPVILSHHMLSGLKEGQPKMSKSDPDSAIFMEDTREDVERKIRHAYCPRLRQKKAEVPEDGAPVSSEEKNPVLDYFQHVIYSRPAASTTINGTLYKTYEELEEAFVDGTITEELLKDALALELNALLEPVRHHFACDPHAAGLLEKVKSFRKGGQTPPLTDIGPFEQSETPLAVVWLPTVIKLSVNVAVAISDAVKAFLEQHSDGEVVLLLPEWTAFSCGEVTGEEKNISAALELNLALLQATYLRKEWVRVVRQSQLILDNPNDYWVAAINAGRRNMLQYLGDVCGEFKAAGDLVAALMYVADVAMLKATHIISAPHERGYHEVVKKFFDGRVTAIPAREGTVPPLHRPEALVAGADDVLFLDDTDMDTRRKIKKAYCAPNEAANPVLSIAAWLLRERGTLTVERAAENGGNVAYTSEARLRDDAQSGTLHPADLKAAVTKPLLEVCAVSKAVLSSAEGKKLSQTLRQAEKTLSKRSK

[8] = target: T4, Tyrosyl-tRNA synthetase, putative (Trypanosoma cruzi (strain CL Brener)); experiment: Trypanosoma cruzi tyrosyl tRNA synthetase (TcYRS) SOP; format: functional; conditions: 30 µM
[9] = target: Chromo domain-containing protein 1 (Saccharomyces cerevisiae (strain ATCC 204508 / S288c) (Baker's yeast)) (UniProt P32657); experiment: ScCHD-1 Enzyme Inhibition Assay; format: functional; conditions: 30 µM; note: in the data most compounds retested in dose-response had high values
Sequence of Chromo domain-containing protein 1 (Saccharomyces cerevisiae (strain ATCC 204508 / S288c) (Baker's yeast)) (P32657 whole entry, the tested form may be a part): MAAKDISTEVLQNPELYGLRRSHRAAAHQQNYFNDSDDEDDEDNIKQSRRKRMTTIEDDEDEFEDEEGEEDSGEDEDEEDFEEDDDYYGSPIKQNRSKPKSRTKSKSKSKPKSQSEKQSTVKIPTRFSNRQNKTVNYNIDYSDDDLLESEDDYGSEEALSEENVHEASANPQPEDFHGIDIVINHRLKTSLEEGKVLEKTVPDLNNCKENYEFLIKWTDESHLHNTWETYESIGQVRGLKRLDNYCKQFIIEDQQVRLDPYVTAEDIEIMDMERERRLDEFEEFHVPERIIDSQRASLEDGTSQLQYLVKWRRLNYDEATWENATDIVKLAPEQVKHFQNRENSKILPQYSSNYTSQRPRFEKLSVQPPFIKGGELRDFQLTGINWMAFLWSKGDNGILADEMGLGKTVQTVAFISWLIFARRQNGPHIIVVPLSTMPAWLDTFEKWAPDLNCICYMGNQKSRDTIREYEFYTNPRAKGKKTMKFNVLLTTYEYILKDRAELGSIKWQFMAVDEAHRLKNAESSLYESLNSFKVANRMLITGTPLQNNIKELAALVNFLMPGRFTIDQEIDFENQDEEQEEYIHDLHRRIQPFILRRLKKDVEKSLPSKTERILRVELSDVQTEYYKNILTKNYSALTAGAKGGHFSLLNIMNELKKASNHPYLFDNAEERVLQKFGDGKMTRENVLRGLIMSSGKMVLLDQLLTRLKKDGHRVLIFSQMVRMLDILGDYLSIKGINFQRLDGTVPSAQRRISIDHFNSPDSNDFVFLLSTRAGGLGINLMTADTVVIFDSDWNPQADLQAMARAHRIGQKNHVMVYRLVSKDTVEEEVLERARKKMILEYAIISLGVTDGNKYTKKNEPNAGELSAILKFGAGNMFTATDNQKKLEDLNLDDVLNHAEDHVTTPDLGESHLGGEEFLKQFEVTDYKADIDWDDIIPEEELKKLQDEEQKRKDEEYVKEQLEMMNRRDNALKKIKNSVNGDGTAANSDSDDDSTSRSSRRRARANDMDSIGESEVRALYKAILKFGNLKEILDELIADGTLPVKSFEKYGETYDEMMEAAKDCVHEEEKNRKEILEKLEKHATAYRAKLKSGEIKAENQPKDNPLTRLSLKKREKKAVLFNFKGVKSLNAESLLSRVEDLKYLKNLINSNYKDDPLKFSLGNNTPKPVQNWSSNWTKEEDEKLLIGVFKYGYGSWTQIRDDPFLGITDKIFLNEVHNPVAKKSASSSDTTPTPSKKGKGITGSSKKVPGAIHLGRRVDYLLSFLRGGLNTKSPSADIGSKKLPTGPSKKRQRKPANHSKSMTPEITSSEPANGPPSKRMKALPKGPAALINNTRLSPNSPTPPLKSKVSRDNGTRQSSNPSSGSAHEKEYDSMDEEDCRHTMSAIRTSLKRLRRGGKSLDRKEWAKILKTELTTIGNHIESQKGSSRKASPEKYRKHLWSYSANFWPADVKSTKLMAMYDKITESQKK

Compound	Percent Effect [1] [%]	Percent Effect [2] [%]	Percent Effect [3] [%]	Percent Effect [4] [%]	Percent Effect (Trypanosoma cruzi) [%]	Percent Effect [5] [%]	Percent Effect [6] [%]	Percent Effect (Homo sapiens) [%]	Percent Effect [7] [%]	Percent Effect [8] [%]	Percent Effect [9] [%]
CC1Cc2ccccc2N1Cc1occc1C(=O)OCC(N)=O (configuration not stated)	-4.31	11	7.16	10.7	4.56	-3.99	5.91	17	8.33	13.6	-3.53
CCCN1CCN(C(=O)C(C)n2cc(Br)cn2)CC1 (configuration not stated)	-1.59	15.6	5.22	7.33	3.05	-137	10.3	-2.4	7.53	21	-7.35
Cc1nc(CN2CCCC(N(C)CCc3cccs3)C2)no1 (configuration not stated)	-2.72	12.5	-8.86	8.38	-1.65	2.21	11.4	10.9	7.37	2.56	-2.19
O=S(=O)(NCC1CCN(c2cnccn2)CC1)c1c(F)cccc1F	0.613	5.2	-0.808	-3.89	-5.82	9.68	5.74	8.19	3.17	6.41	-7.48
O=C(c1cccc(=O)[nH]1)N(Cc1ccsc1)CC1CCCO1 (configuration not stated)	-0.641	10.8	-7.24	6.17	-0.386	2.86	12.8	11.3	7.94	17.1	-1.82
CCn1cnnc1CNC(=O)N(C)Cc1ccc2c(c1)OCCO2	-0.341	-16.2	-15.5	-4.03	0.66	-14.8	14.6	2.89	9.36	25.9	-8.11
c1cnc(NCc2noc3c2CN(C2CCOCC2)CC3)nc1	-4.67	18.7	-2.09	-2.32	3.86	-46.8	15.7	-2.62	7.29	22.5	-7.21
Cc1cc(C[C@@H]2CCC[C@H]2NCc2ccccc2C(F)(F)F)on1	-4.94	1.35	8.14	-0.325	0	2.55	6.4	13.5	2.15	9.09	-10.5
CN(Cc1ccncc1)CC(c1cccs1)N1CCOCC1 (configuration not stated)	-5.66	-29.7	-4.64	13.6	8.63	-2.03	5.57	19.6	5.94	13.4	-2.66
CCN(CC)CC(=O)NCCc1csc(N2CCCC2)n1	-3.47	-2.67	-4.85	-0.334	-2.24	-1.04	5.41	5.85	-0.546	-1.24	6.78
c1ccc2sc(CN3CCCC3c3noc(C4CC4)n3)nc2c1 (configuration not stated)	-2.02	-13.5	-1.08	-2.6	-2.88	0.185	0	9.41	8.91	23.2	6.83
CC(C)c1nc2c(n1C)CCN(CC(=O)Nc1ccc(Cl)cn1)C2	-1.64	15.6	1.07	6.83	0.686	-2.32	19.8	6.83	4.76	21.2	-21.7
O=C(Cc1cccs1)N1C[C@@H]2COC[C@]2(COc2cccnc2)C1	-2.91	8.11	-0.523	-5.15	7.62	-1.25	8.2	-12.3	7.92	11	-1.81
CCOCCN1CCN(Cc2cccc(C(=O)N(C)C)c2)CC1	-10.3	0	-8.88	18	9.38	-2.03	0	2.86	6.93	23.2	46.2
O=S(=O)(C1CC1)N1CCC2(COCc3cnc(N4CCOCC4)nc32)C1 (configuration not stated)	1.84	14.7	1.88	-4.21	-2.55	-6.16	9.61	13.3	1.06	5.13	-7.85
CCS(=O)(=O)N1CCOC2(CCCN(c3ccc(C)nn3)C2)C1 (configuration not stated)	-0.413	2.67	3.56	2.28	-1.35	-48.9	6.67	-5.88	-1.04	-2.5	0.0361
Cc1cnn(CC2CN(Cc3nc4ccccc4nc3C)CCO2)c1 (configuration not stated)	-4.61	2.6	-4.31	-1.3	6.56	-4	7.52	-8.59	9.52	14.1	-22.4
CN(C)S(=O)(=O)N1CCCC1CC(=O)c1cccs1 (configuration not stated)	2.35	2.7	-3.98	2.64	1.74	11.9	-0.862	16.6	-2.65	4.88	-1.64
CCn1cnnc1CNC(=O)N1CCN(c2cccc(OC)c2)CC1	-4.11	20.8	-7.68	2.16	-3.75	-0.356	12.3	25.9	12.6	14.6	-9.3
CCCn1ccc(C(=O)N2CCC(C)CC2)n1	-3.61	10.4	1.17	5.81	0.295	-44.1	6.49	-8.22	8.6	18.5	-1.29
O=C(O)c1cc2c(nc1O)CC(c1cccs1)CC2=O (configuration not stated)	-5.09	17.3	-2.58	-0.782	-5.5	-2.64	15.9	-5.05	2.12	-20.5	-9.66
CC(C1CC1)N(C(=O)NCCCn1nc2ccccn2c1=O)C1CC1 (configuration not stated)	-5.32	16.4	-9.44	24	3.13	20.9	15.3	1.6	4.3	15	-6.77
